NCOA1 inh: human NCOA1 inhibition; hit rate 0.12% among 360,000; inhibition, % at 3.6 µM; Q15788; HEK293 GAL4-SRC1 luciferase reporter, luminescence;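 active means inhibition above the campaign mean plus 3 SD, with each screening campaign given its own cutoff, cut at about 60% in these data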;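 further: 0% = DMSO treated cells and 100% = gossypol at 36 µM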
NCOA3 inh: human NCOA3 inhibition; AID 588352; hit rate 0.17% among 360,000; HEK293 GAL4-SRC3 luciferase reporter, luminescence; inhibition, % at 3.6 µM;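 active means inhibition above a per-campaign cutoff, the mean of all compounds plus 3 SD, cut at about 60% in these data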;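 further: 0% = DMSO-treated cells and 100% = gossypol-treated cells at 36 µM; higher means less SRC3-driven luciferase light from the GAL4 reporter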
SRC2 inh: inhibits human steroid receptor coactivator 2; Q15596; HEK293 GAL4-SRC2 luciferase reporter, luminescence; inhibition, % at 9 µM; hit rate 0.17% among 370,000; AID 651957;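 active means inhibition above the mean inhibition of all tested compounds plus 3 SD, set per campaign, cut at about 52% in these data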;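 further: 0% = DMSO treated cells and 100% = cells given Gossypol at 36 µM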
NR2F2 inh: NR2F2 (human) inhibition, primary screen; HEK293T NGFI-A luciferase reporter, luminescence; P24468; inhibition, % at 8.6 µM; hit rate 0.7% among 370,000;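 active means inhibition above a per-plate cutoff, mean inhibition of test wells between control levels plus 3 SD, cut at about 38% in these data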;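 further: cells cotransfected with COUP-TFII expression vector driving the NGFI-A reporter; 0% = median of COUP-TF2 test wells and 100% = reporter-only cells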
LRH-1 inv ag: NR5A2 inverse agonism in reporter assay. HEK293T StAR-luciferase reporter, LRH-1 transfected, 24 h. inhibition, % at 3.6 µM. hit rate 0.13% among 360,000. AID 602396. O00482;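 active means inhibition above the mean inhibition of all tested compounds plus 3 SD, cut at about 73% in these data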;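 further: 0% = DMSO wells and 100% = reporter-only cells lacking LRH-1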
Target sequence (O00482 whole entry, looked up): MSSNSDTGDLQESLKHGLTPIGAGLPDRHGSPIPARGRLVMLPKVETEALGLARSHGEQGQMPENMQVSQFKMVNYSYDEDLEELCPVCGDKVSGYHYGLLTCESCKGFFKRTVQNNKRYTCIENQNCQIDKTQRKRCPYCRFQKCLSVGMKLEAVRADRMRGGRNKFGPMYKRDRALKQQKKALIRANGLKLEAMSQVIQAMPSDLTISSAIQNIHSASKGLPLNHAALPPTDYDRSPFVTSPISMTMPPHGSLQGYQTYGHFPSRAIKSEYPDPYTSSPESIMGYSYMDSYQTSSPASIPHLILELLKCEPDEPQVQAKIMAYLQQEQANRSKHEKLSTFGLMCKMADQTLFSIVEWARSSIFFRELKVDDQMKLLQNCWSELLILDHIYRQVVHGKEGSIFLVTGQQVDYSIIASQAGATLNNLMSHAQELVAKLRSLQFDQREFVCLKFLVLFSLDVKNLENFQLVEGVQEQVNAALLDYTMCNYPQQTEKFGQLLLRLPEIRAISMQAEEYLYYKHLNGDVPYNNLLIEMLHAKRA
GalR3 antag: antagonists of human GalR3 | O60755 | HEK293 GalR3-CNG cAMP membrane potential fluorescence; galR3 body fused to GalR1 C-terminus | inhibition, % at 3 µM | hit rate 0.44% among 360,000;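 active means inhibition above the screen-wide average plus 3 SD, cut at about 13% in these data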;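 further: forskolin and galanin both at EC90 stimulate the cells; cAMP rise reported by CNG channel membrane potential dye signal; 0% = forskolin plus galanin with DMSO and 100% = forskolin alone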
VP16 Luc counter: counter-screen for COUP-TFII antagonists: inhibitors of VP16 | shares compounds with NR2F2 inh | HEK293 Gal4-VP16 luciferase reporter, luminescence | inhibition, % at 8.5 µM | hit rate 25% among 2,500 | AID 687007; in the data active means inhibition above about 13%
COUP-TFII conf: confirmation of human COUP-TFII (NR2F2) inhibitors | hit rate 45% among 2,500 | inhibition, % at 8.5 µM | AID 687008 | HEK293 NGFI-A luciferase reporter, luminescence | shares compounds with NR2F2 inh;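 active means mean inhibition over three repeats above a set limit taken from the earlier primary screen, cut at about 38% in these data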;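 further: 100% = cells given the luciferase reporter alone without the COUP-TF2 vector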
Starred values were filed as active, the others as inactive; / = no result shown. This is a sample that favours compounds with a hit; in the whole collection about 1.1% have one here.

SMILES	NCOA1 inh	NCOA3 inh	SRC2 inh	NR2F2 inh	LRH-1 inv ag	GalR3 antag	VP16 Luc counter	COUP-TFII conf
CCOc1ccc(-n2c(SCC(=O)Nc3ccc(S(=O)(=O)Nc4nccs4)cc3)nnc2-c2ccc(C(C)(C)C)cc2)cc1	/	/	-6	2	/	/	/	/
Cc1cc(C)n(-c2ccc(C(=O)Nc3ccc(S(=O)(=O)N(C)C)cc3)cc2)n1	18	31	-11	32	19	-5	/	/
Cc1ccc(-c2nc(NC(=O)c3nn(C)cc3[N+](=O)[O-])sc2C)cc1C	-34	15	10	10	8	-3	/	/
COc1ccc(C(C)=O)cc1CSc1nnc(Nc2ccc(C)cc2)s1	11	19	17	42*	-18	2	10	21
COc1cc(CSc2nc(-c3ccccc3)cc(=O)[nH]2)cc(OC)c1	-12	0	/	/	-6	/	/	/
Cc1ccc(C(=O)O/N=C/c2ccc(N(C)C)cc2)cc1	-2	5	-9	-9	-12	-3	/	/
Cc1c(/C(O)=C2/C(=O)C(=O)N(CCN3CCOCC3)C2c2ccco2)cnn1-c1ccccc1 (stereo not drawn)	43	46	44	60*	20	-4	1	46*
CC1CC(C)C(=NNC(N)=O)C(C(O)CC2CCC(=O)NC2=O)C1 (stereo not drawn)	75*	74*	58*	82*	99*	0	-12	20
O=C([C@@H]1C[C@H]1c1ccccc1)N1CC[C@H]2[C@H](CCCN2Cc2ccc(F)cc2)C1	/	/	-8	14	/	/	/	/
COC(=O)c1ccc2nc(NC(=O)C(C)(C)C)sc2c1	25	37	22	66*	18	-6	-75	35
O=C(CCn1nnc(-c2cccs2)n1)NCc1ccco1	/	/	-13	-12	/	/	/	/
COc1ccc(-c2sc3ccc(N4CCOCC4)cc3c2C#CCO)cc1	7	12	21	74*	34	8	-11	53*
Cc1ccc(/C=C2/SC(=S)N(CCCC(=O)Nc3ccc(O)cc3)C2=O)cc1	42	36	85*	70*	41	-6	-78	-13
Cc1c(C(C)NC(=O)c2cc(COc3cccc4cnccc34)on2)cnn1C (stereo not drawn)	29	47	44	56*	34	0	5	42*
O=C(CN1CCN(C(=O)CNC(=O)c2ccc(-c3ccccc3)cc2)CC1)Nc1ccccc1Cl	11	3	-24	50*	31	-6	-8	21
O=C(Nc1ccc2c(c1)OCO2)O[C@@H]1CC[C@@]23CCCN2C(=O)CCC[C@H]3C1	/	/	/	-14	/	/	/	/
O=C(Nc1ccc(-c2cn3ccsc3n2)cc1)c1ccc(F)c(S(=O)(=O)N2CCOCC2)c1	4	29	30	47*	-36	-4	-22	-13
COC1C=CC=C(C)C(=O)NC2=CC(=O)C(N)=C(CC(C)CC(OC)C(O)C(C)C=C(C)C1OC(N)=O)C2=O (stereo not drawn)	72*	75*	19	55*	86*	-6	61*	75*
CN1C(=O)c2cc(NS(=O)(=O)c3ccc(F)cc3)ccc2OC[C@H]2O[C@@H](CC(=O)NCC(F)(F)F)CC[C@@H]21	/	/	-4	12	/	/	/	/
Cc1ccc(NC(=O)C(C)c2cccc(C(=O)c3ccccc3)c2)cc1O (stereo not drawn)	4	15	0	48*	28	-3	9	33
O=C(CSc1nnc(-c2cccnc2)n1Cc1ccco1)Nc1cc(Cl)ccc1F	/	/	5	-9	/	/	/	/
CC(C)(C)OC(=O)N1CCC(N[C@@H](Cc2ccccc2)C(=O)NCCc2c[nH]c3ccccc23)(C(=O)NC2CCCCC2)CC1	/	/	/	22	/	/	/	/
Cc1ccc(C(=O)N/C(=C/c2ccco2)C(=O)NC2CCS(=O)(=O)C2)cc1 (stereo not drawn)	-9	1	-9	-14	-9	-1	/	/
CC(=O)N1CCN(C(=O)CCn2nnc3ccccc32)CC1	/	/	-15	-14	/	/	/	/
CC1(C)CC(N2CCCC2)=CC(=[N+]2CCCC2)C1	34	-1	26	47*	49	0	4	27
SMILES	NCOA1 inh	NCOA3 inh	SRC2 inh	NR2F2 inh	LRH-1 inv ag	GalR3 antag	VP16 Luc counter	COUP-TFII conf
COc1ccc(CCNC(=O)c2[nH]c(C)c(C(C)=O)c2C)cc1	-2	17	-48	-2	-6	1	/	/
CCc1ccc(C(=O)OCC(=O)c2c(N)n(CC(C)C)c(=O)n(C)c2=O)cc1	2	2	4	47*	12	-11	7	19
O=C(Nc1nncs1)c1cc2c(s1)CCC2	-99	-55	-81	-37	-68	-9	/	/
O=C(Nc1ccc(Oc2cccnc2)cc1)C1CCN(Cc2cccc(Cl)c2)CC1	7	23	18	38*	19	-2	13*	20
O=C(COc1ccc(Cl)cc1Cl)Nc1ccccn1	63*	59	82*	89*	51	-5	64*	82*
Nc1ccc(Nc2nc(-c3cc4ccccc4oc3=O)cs2)cc1	-118	-76	-55	-24	-46	-2	/	/
O=[N+]([O-])c1ccccc1S(=O)(=O)N1CCC(c2cn3ccccc3n2)CC1	/	/	-1	7	/	/	/	/
Cc1nc2cc(NC(=O)c3ccc(S(=O)(=O)N(C)c4ccccc4)cc3)ccc2o1	-19	2	16	49*	-7	10	-85	26
CCOC(=O)c1c(C)nn(-c2ccc(NC(=O)/C=C/C(=O)O)cc2)c1C	-65	51	61*	65*	39	3	36*	15
CN(C)c1ccc(NC(=S)c2ccccn2)cc1	-26	26	51	42*	-40	-3	8	38*
CC(CCN1CCC(C(O)(c2ccccc2)c2ccccc2)CC1)Oc1ccccc1C#N (stereo not drawn)	/	/	-6	4	/	/	/	/
COC(=O)COc1ccc(-c2nccc(-c3ccc(Br)cc3)n2)cc1	-10	-8	12	17	8	3	/	/
COC(=O)C1CN(Cc2cn(CCC3OCCO3)nn2)CCS(=O)(=O)N1Cc1ccc(OC)cc1 (stereo not drawn)	/	/	4	-7	/	/	/	/
CC[n+]1ccccc1/C=C1\Sc2ccc(C)cc2N1C	39	39	3	61*	51	-12	9	59*
CCCOc1ccccc1Cn1c(=O)oc2ccc(C)cc21	-20	-12	13	17	-8	-1	/	/
COCCNC(=O)C[C@H]1CC[C@H]2[C@@H](COc3ccc(NC(=O)Nc4cccc(F)c4)cc3C(=O)N2C)O1	/	/	-15	-5	/	/	/	/
CC1CCN(c2ccc(-c3cccs3)nn2)CC1	18	41	62*	45*	32	-12	20*	42*
